Measured values: PubChem BioAssay AID1159580 (chemical genetic matrix, 2015)
Screen size: about 5,500 compounds; about 2,000 (36%) were called active. Roughly 18% stayed inconclusive and do not appear here. No stated cut-off is given here; in the data, active means normalized growth mostly below about 0.91 (no sharp cut-off); inconclusive means no clear call, values can overlap the other calls; inactive means mostly above about 0.92. The list shows a part of the results.

Test: chemical genetic growth profiling, strain panel (AID 1159580);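 further: tested at 20 µM; growth read once vehicle control cultures reached saturation at 30 °C; 1 = growth at the plate median or of vehicle wells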
Settings: growth OD

Measured: normalized growth

O=c1cc(-c2ccc(O)cc2)oc2cc(O[C@@H]3O[C@H](CO)[C@@H](O)[C@H](O)[C@H]3O)cc(O)c12
inactive: S. cerevisiae deletion strains, locus YJR075W, strain HOC1, stronger effect = lower value 0.993 | S. cerevisiae deletion strains, locus YKL009W, strain mrt4, stronger effect = lower value 0.936 | S. cerevisiae deletion strains, locus YKL068W, stronger effect = lower value 0.989 | S. cerevisiae deletion strains, locus YKL085W, strain MDH1 (second series), stronger effect = lower value 0.974 | S. cerevisiae deletion strains, locus YKL085W, strain MDH1, stronger effect = lower value 0.974 | S. cerevisiae deletion strains, locus YKL160W, strain elf1, stronger effect = lower value 0.985 | S. cerevisiae deletion strains, locus YKR001C, strain vps1, stronger effect = lower value 0.958 | S. cerevisiae deletion strains, locus YKR026C, strain gcn3, stronger effect = lower value 1.01 | S. cerevisiae deletion strains, locus YKR091W, strain srl3, stronger effect = lower value 1 | S. cerevisiae deletion strains, locus YLL001W, strain dnm1, stronger effect = lower value 1.01 | S. cerevisiae deletion strains, locus YLL026W, stronger effect = lower value 1.01 | S. cerevisiae deletion strains, locus YLL041C, strain sdh2, stronger effect = lower value 1 | S. cerevisiae deletion strains, locus YLR027C, strain aat2, stronger effect = lower value 0.997 | S. cerevisiae deletion strains, locus YLR039C, strain RIC1, stronger effect = lower value 0.996 | S. cerevisiae deletion strains, locus YLR058C, strain SHM2, stronger effect = lower value 0.989 | S. cerevisiae deletion strains, locus YLR102C, strain apc9, stronger effect = lower value 0.968 | S. cerevisiae deletion strains, locus YLR113W, strain HOG1, stronger effect = lower value 1.03 | S. cerevisiae deletion strains, locus YLR221C, strain rsa3, stronger effect = lower value 1.04 | S. cerevisiae deletion strains, locus YLR258W, strain gsy2, stronger effect = lower value 0.996 | S. cerevisiae deletion strains, locus YLR262C, strain YPT6 (second series), stronger effect = lower value 1.02 | S. cerevisiae deletion strains, locus YLR262C, strain YPT6, stronger effect = lower value 0.971 | S. cerevisiae deletion strains, locus YLR268W, strain sec22, stronger effect = lower value 0.963 | S. cerevisiae deletion strains, locus YLR320W, strain mms22, stronger effect = lower value 1.05 | S. cerevisiae deletion strains, locus YLR330W, strain CHS5, stronger effect = lower value 0.985 | S. cerevisiae deletion strains, locus YLR342W, strain FKS1 (second series), stronger effect = lower value 0.98 | S. cerevisiae deletion strains, locus YLR342W, strain FKS1, stronger effect = lower value 1.01 | S. cerevisiae deletion strains, locus YLR357W, strain rsc2, stronger effect = lower value 1.01 | S. cerevisiae deletion strains, locus YLR370C, strain arc18, stronger effect = lower value 0.976 | S. cerevisiae deletion strains, locus YLR371W, strain rom2, stronger effect = lower value 0.964 | S. cerevisiae deletion strains, locus YLR384C, strain iki3, stronger effect = lower value 1.01 | S. cerevisiae deletion strains, locus YLR418C, strain cdc73, stronger effect = lower value 0.964 | S. cerevisiae deletion strains, locus YML016C, strain PPZ1, stronger effect = lower value 0.988 | S. cerevisiae deletion strains, locus YML032C, strain rad52, stronger effect = lower value 0.973 | S. cerevisiae deletion strains, locus YML120C, strain ndi1, stronger effect = lower value 0.986 | S. cerevisiae deletion strains, locus YML124C, strain tub3, stronger effect = lower value 0.983 | S. cerevisiae deletion strains, locus YMR058W, strain fet3, stronger effect = lower value 1.02 | S. cerevisiae deletion strains, locus YMR078C, strain ctf18, stronger effect = lower value 1.01 | S. cerevisiae deletion strains, locus YMR125W, strain sto1, stronger effect = lower value 0.968 | S. cerevisiae deletion strains, locus YMR129W, stronger effect = lower value 1 | S. cerevisiae deletion strains, locus YMR205C, strain PFK2, stronger effect = lower value 1.01 | S. cerevisiae deletion strains, locus YMR223W, strain ubp8, stronger effect = lower value 1.01 | S. cerevisiae deletion strains, locus YMR231W, strain pep5, stronger effect = lower value 1 | S. cerevisiae deletion strains, locus YMR307W, strain GAS1, stronger effect = lower value 1.02 | S. cerevisiae deletion strains, locus YNL067W, strain RPL9B, stronger effect = lower value 1.01 | S. cerevisiae deletion strains, locus YNL071W, strain lat1, stronger effect = lower value 0.995 | S. cerevisiae deletion strains, locus YNL153C, strain GIM3, stronger effect = lower value 1 | S. cerevisiae deletion strains, locus YNL183C, strain NPR1, stronger effect = lower value 0.975 | S. cerevisiae deletion strains, locus YNL209W, strain ssb2, stronger effect = lower value 0.994 | S. cerevisiae deletion strains, locus YNL233W, strain BNI4, stronger effect = lower value 0.987 | S. cerevisiae deletion strains, locus YNL248C, strain rpa49, stronger effect = lower value 1.08 | S. cerevisiae deletion strains, locus YNL250W, strain rad50, stronger effect = lower value 0.98 | S. cerevisiae deletion strains, locus YNL271C, strain bni1, stronger effect = lower value 0.975 | S. cerevisiae deletion strains, locus YNL298W, strain CLA4, stronger effect = lower value 0.98 | S. cerevisiae deletion strains, locus YNL307C, strain MCK1, stronger effect = lower value 0.973 | S. cerevisiae deletion strains, locus YNL322C, strain KRE1 (second series), stronger effect = lower value 0.993 | S. cerevisiae deletion strains, locus YNL322C, strain KRE1, stronger effect = lower value 0.987 | S. cerevisiae deletion strains, locus YNR049C, strain mso1, stronger effect = lower value 1.03 | S. cerevisiae deletion strains, locus YNR052C, strain pop2, stronger effect = lower value 0.997 | S. cerevisiae deletion strains, locus YOL012C, strain htz1 0.98 | S. cerevisiae deletion strains, locus YOL147C, strain pex11, stronger effect = lower value 0.978 | S. cerevisiae deletion strains, locus YOR001W, strain rrp6, stronger effect = lower value 1.04 | S. cerevisiae deletion strains, locus YOR061W, strain CKA2, stronger effect = lower value 0.979 | S. cerevisiae deletion strains, locus YOR069W, strain VPS5, stronger effect = lower value 0.978 | S. cerevisiae deletion strains, locus YOR070C, strain gyp1, stronger effect = lower value 1.02 | S. cerevisiae deletion strains, locus YOR080W, strain dia2, stronger effect = lower value 1.01 | S. cerevisiae deletion strains, locus YOR083W, strain WHI5, stronger effect = lower value 0.974 | S. cerevisiae deletion strains, locus YOR106W, strain vam3, stronger effect = lower value 0.966 | S. cerevisiae deletion strains, locus YOR136W, strain idh2, stronger effect = lower value 0.958 | S. cerevisiae deletion strains, locus YOR144C, strain elg1, stronger effect = lower value 0.98 | S. cerevisiae deletion strains, locus YOR184W, strain ser1, stronger effect = lower value 1 | S. cerevisiae deletion strains, locus YOR231W, strain MKK1, stronger effect = lower value 1.05 | S. cerevisiae deletion strains, locus YOR265W, strain rbl2, stronger effect = lower value 1.01 | S. cerevisiae deletion strains, locus YOR270C, strain vph1, stronger effect = lower value 1.06 | S. cerevisiae deletion strains, locus YOR290C, strain snf2, stronger effect = lower value 0.961 | S. cerevisiae deletion strains, locus YOR316C, strain cot1, stronger effect = lower value 0.969 | S. cerevisiae deletion strains, locus YPL051W, strain arl3, stronger effect = lower value 1.03 | S. cerevisiae deletion strains, locus YPL078C, strain atp4, stronger effect = lower value 0.968 | S. cerevisiae deletion strains, locus YPL106C, strain sse1, stronger effect = lower value 1 | S. cerevisiae deletion strains, locus YPL240C, strain hsp82, stronger effect = lower value 1.01 | S. cerevisiae deletion strains, locus YPL241C, strain CIN2, stronger effect = lower value 0.994 | S. cerevisiae deletion strains, locus YPL256C, strain CLN2, stronger effect = lower value 1 | S. cerevisiae deletion strains, locus YPR119W, strain clb2, stronger effect = lower value 0.989 | S. cerevisiae deletion strains, locus YPR141C, strain kar3, stronger effect = lower value 0.968 | S. cerevisiae deletion strains, locus YPR163C, strain tif3, stronger effect = lower value 0.982 | S. cerevisiae deletion strains, locus YPR167C, strain met16, stronger effect = lower value 0.979 | S. cerevisiae deletion strains, strain wtn01, stronger effect = lower value 0.955 | S. cerevisiae strains, strain wild type, stronger effect = lower value 0.993
